# Measurements: the supplement of paper PMC13380429
# How the values were obtained:
# [1] = system: Vero E6 infected with SARS-CoV-2; assay: morphology score (similarity to uninfected cells); higher = more like uninfected cells; details: 24 h
# [2] = system: Vero E6 infected with SARS-CoV-2; assay: SARS-CoV-2 infection rate relative to infected DMSO; higher = more infection, active = 60 or less; details: 24 h
SMILES,morphology score [1],SARS-CoV-2 infection rate [2]
CC(=O)N[C@@H](CC(C)C)C(=O)O [acetyl-l-leucine] (10 µM),0.134,94.5% (inactive)
NC(=O)CC[C@H](N)C(=O)O [L-glutamine] (10 µM),0.278,94% (inactive)
Nc1nc(=O)n([C@@H]2CS[C@H](CO)O2)cc1F [emtricitabine] (10 µM),0.154,114% (inactive)
COc1cc(C(=O)NCC2(N(C)C)CCCC2)cc(OC)c1OCc1ccccc1 (10 µM),0.334,77.5% (inactive)
Fc1ccc([C@@H]2CCNC[C@H]2COc2ccc3c(c2)OCO3)cc1 [paroxetine] (10 µM),-0.0761,117% (inactive)
N[C@@H](C(=O)O)c1ccc(C(=O)O)c(C(=O)O)c1 (racemic) (10 µM),0.105,98.2% (inactive)
CCN(CC)CCOC(=O)c1cc(Cl)c(N)cc1OC (10 µM),0.128,104% (inactive)
COc1cc(C=O)ccc1O [vanillin] (10 µM),0.0882,104% (inactive)
CO[C@@]1(NC(=O)Cc2cccs2)C(=O)N2C(C(=O)O)=C(COC(N)=O)CS[C@@H]21 [cefoxitin] (10 µM),0.228,100% (inactive)
CCCN1CC(NS(=O)(=O)N(CC)CC)CC2Cc3c(O)cccc3CC21 (configuration not stated) [quinagolide] (10 µM),-0.243,112% (inactive)
CC(C)(C)NCC(O)COc1cccc2[nH]c(=O)[nH]c12 (configuration not stated) (10 µM),0.0723,103% (inactive)
CCN(CC)C(C)C(=O)c1ccccc1 (configuration not stated) [amfepramone] (10 µM),0.016,116% (inactive)
Cn1c2cc([S+](C)[O-])sc2c2cnn(Cc3cccc(N)c3)c(=O)c21 (configuration not stated) (10 µM),0.0427,107% (inactive)
COc1ccc2c(c1)[C@]13CCCC[C@@H]1[C@H](C2)N(C)CC3 [dextromethorphan] (10 µM),-0.0426,112% (inactive)
CC(=O)O[C@]1(C(C)=O)CC[C@H]2[C@@H]3C=C(C)C4=CC(=O)CC[C@]4(C)[C@H]3CC[C@@]21C [megestrol-acetate] (10 µM),0.21,100% (inactive)
CC(=O)c1ccc2c(c1)N(CCCN1CCC(CCO)CC1)c1ccccc1S2 [piperacetazine] (10 µM),0.384,75% (inactive)
Cc1cccc(C)c1NC(=O)c1ccccc1C(=O)O [ftaxilide] (10 µM),-0.12,106% (inactive)
CCOc1ccccc1-n1c(C(C)N2CCN(C(=O)COc3ccc(Cl)cc3)CC2)nc2ccccc2c1=O (configuration not stated) [erastin] (0.833333 µM),-0.0506,86% (inactive)

SMILES,morphology score [1],SARS-CoV-2 infection rate [2]
COc1ccccc1OCC(O)CN1CCN(CC(=O)Nc2c(C)cccc2C)CC1 (configuration not stated) [ranolazine] (10 µM),0.0908,101% (inactive)
O=C1C(O)=C([C@H]2CC[C@H](c3ccc(Cl)cc3)CC2)C(=O)c2ccccc21 [atovaquone] (0.833333 µM),0.028,106% (inactive)
CN1C2CCCC1CC(NC(=O)c1nn(C)c3ccccc13)C2 (configuration not stated) [granisetron] (10 µM),-0.16,98.5% (inactive)
CN1CCN(C2=Cc3ccccc3Oc3ccc(Cl)cc32)CC1 (10 µM),0.217,106% (inactive)
Cc1cn(C[C@H](N)C(=O)O)c(=O)n(Cc2ccsc2C(=O)O)c1=O (10 µM),-0.0699,96.5% (inactive)
FC(F)(F)C(F)(F)C(F)(F)N(C(F)(F)C(F)(F)C(F)(F)F)C(F)(F)C(F)(F)C(F)(F)F [perfluamine] (10 µM),0.16,92.5% (inactive)
C[C@@H]1O[C@@H](O[C@H]2[C@H](Oc3cc(O)c4c(c3)O[C@H](c3ccc(O)cc3)CC4=O)O[C@H](CO)[C@@H](O)[C@@H]2O)[C@H](O)[C@H](O)[C@H]1O [Naringin (Naringoside)] (10 µM),0.254,106% (inactive)
N[C@@H](Cc1ccc(O)cc1)C(=O)NCC(=O)NCC(=O)O (10 µM),-0.0946,114% (inactive)
CCO[C@H]1O[C@@H]2O[C@@]3(C)CC[C@H]4[C@H](C)CC[C@@H]([C@H]1C)[C@@]24OO3 [artemotil] (10 µM),-0.085,113% (inactive)
COCc1nnc(N2CC(Oc3ccc(F)cc3Cl)C2)n1-c1ccc(OC)nc1 (10 µM),-0.109,106% (inactive)
COc1ccc(-c2ccc3cc(C(=O)O)ccc3c2)cc1C12CC3CC(CC(C3)C1)C2 [adapalene] (10 µM),-0.091,104% (inactive)
O=C1NC(=O)c2cc(Nc3ccc(F)cc3)c(Nc3ccc(F)cc3)cc21 (10 µM),0.329,77.5% (inactive)
Brc1ccc(NC2C3CC4CC(C3)CC2C4)cc1 (configuration not stated) [bromantan] (10 µM),-0.111,99.5% (inactive)
CC(C)(C)c1ccc(C(=O)Nc2cn3cc(-n4ccnc4)ccc3n2)cc1 (10 µM),-0.0468,100% (inactive)
CN(C)CCCC1(c2ccc(F)cc2)OCc2cc(C#N)ccc21 (configuration not stated) [citalopram] (10 µM),-0.167,107% (inactive)
Cc1nnc2ccc(-c3cccc(C(F)(F)F)c3)nn12 (10 µM),-0.183,104% (inactive)
Cc1cc(C)c2c(c1)[C@@H](N(Cc1cc(C(F)(F)F)cc(C(F)(F)F)c1)c1nnn(C)n1)CCCN2C[C@H]1CC[C@H](C(=O)O)CC1 [evacetrapib] (10 µM),0.0498,97% (inactive)
CC1(C)S[C@@H]2[C@H](NC(=O)[C@H](NC(=O)N3CCNC3=O)c3ccccc3)C(=O)N2[C@H]1C(=O)O [azlocillin] (10 µM),-0.0252,104% (inactive)
